The list is not random: actives were taken first. Their share in the collection is about 14%.
Pf growth 96h – Primary qHTS for delayed death inhibitors of the malarial parasite plastid, 96 hour incubation | P. falciparum luciferase reporter growth, 96 h | Potency, µM (doses to about 28.7 µM), actives largely listed as inhibitors | 320,000 compounds, 6.9% hits | AID 504834, 2011
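Luminescence readout: decreased luciferase signal marks inhibited growth of reporter-expressing P. falciparum in infected red cells (2% hematocrit, 0.05% parasitemia final), exposed to compound two generations (96 h, 37 C, 5% CO2).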
HCMV antiviral – qHTS Assay for inhibitors of the human cytomegalovirus (HCMV); activity change, negative = inhibition, % at 57.5 µM; HFF cells, HCMV-luciferase reporter, 72 h; hits give low values; 410,000 compounds, 4.5% hits; in the data active = activity change below about -60%; inconclusive = no clear call, values can overlap the other calls; inactive = above about -39%
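Two compound doses tested in HFFs infected with HCMV-luciferase, MOI 1 PFU/cell, 72 h at 37C. Lysate luminescence read with OneGlo; data normalized against buffer-only and 10uM Salinomycin inhibitor controls.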
Sm TGR block – qHTS Assay for the Inhibitors of Schistosoma Mansoni Peroxiredoxins; Schistosoma mansoni thioredoxin glutathione reductase (TGR), Q962Y6; 360,000 compounds, 3% hits; Potency, µM (doses to about 114 µM), hits mostly inhibitors; purified TGR, DTNB reduction, TNB absorbance 405 nm; note: nearly all actives have a fitted effect of over 60% in size
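First, TGR (20 nM dispensed) and NADPH were mixed with compound. Second, a 15 min room-temperature incubation followed. Third, further NADPH and then DTNB were added to start the reaction. Finally, TNB absorbance was monitored kinetically.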
FBPA Giardia inh – qHTS Assay for Inhibitors of Fructose-1,6-bisphosphate Aldolase from Giardia Lamblia. A8B2U2. purified Giardia FBPA. Potency, µM (doses to about 59.6 µM), most hits filed as inhibitors. 290,000 compounds, 0.71% hits. AID 2451, 2010; note: nearly all actives have a fitted effect of over 55% in size
Target sequence (A8B2U2 whole entry, looked up): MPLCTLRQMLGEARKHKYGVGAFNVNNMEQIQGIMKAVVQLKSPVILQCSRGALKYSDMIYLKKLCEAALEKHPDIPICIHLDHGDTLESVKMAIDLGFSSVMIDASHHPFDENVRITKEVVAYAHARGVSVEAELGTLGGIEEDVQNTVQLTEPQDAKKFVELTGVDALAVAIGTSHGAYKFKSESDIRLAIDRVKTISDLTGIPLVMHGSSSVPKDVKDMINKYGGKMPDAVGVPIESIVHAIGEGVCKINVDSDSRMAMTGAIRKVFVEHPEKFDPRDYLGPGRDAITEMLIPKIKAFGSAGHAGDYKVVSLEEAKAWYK
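40 nM FBPA preincubated 10 min at RT with compound (up to 57.5 uM final), then substrate plus GAPDH/TPI/NAD/arsenate coupling and diaphorase/resazurin added. Fluorescence read after 20 min at RT, 525/598 nm.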
Pf growth 48h – Primary qHTS for delayed death inhibitors of the malarial parasite plastid, 48 hour incubation; P. falciparum luciferase growth in erythrocytes, 48 h; Potency, µM (titrated, usually from 28.7 µM), hits mostly inhibitors; 310,000 compounds, 5.9% hits; AID 504832, 2011
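Here the parasites carry a stable luciferase gene and grow inside erythrocytes in Albumax-based RPMI medium with compound for one erythrocytic cycle. Activity is scored as loss of luminescent signal.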
Each line names hits and unclear results; the compound was inactive in the other large screens. Unless noted, calls come from the whole dose curve; as a rule, active = well fitted curve in the direction sought with a large enough effect; inconclusive = small, poorly fitted or top-dose-only effect, or another doubt; inactive = no such curve, though single readings can be large; an effect the other way counts as inactive or inconclusive.

Cc1ccc(NC(=O)Cn2nnc(-c3ccccc3NC(=O)c3cccs3)n2)cc1	HCMV antiviral inconclusive, Pf growth 48h 13µM (no result: Pf growth 96h)
Cc1ccccc1OCCSCc1nc2ccccc2[nH]1	Pf growth 96h 13µM, HCMV antiviral inconclusive, Pf growth 48h inconclusive
COc1ccc(N(CC(=O)N2CCc3ccccc32)S(=O)(=O)c2c(C)nn(C)c2C)cc1	Pf growth 96h 8.3µM (no result: Pf growth 48h)
COc1ccc(C(=O)[C@H]2[C@H]3C(=O)N(c4ccc(C)cc4)C(=O)[C@H]3C3C=CC=NN32)cc1 (some centres undefined)	HCMV antiviral inconclusive, Sm TGR block 40µM, FBPA Giardia inh inconclusive
CCC(=O)Nn1cnc2c(c1=O)C1(CCCCC1)Cc1ccccc1-2	none (no result: Pf growth 96h)
Cn1cnc(S(=O)(=O)N2CCCCC2c2cc(C(=O)Nc3ccccc3Cl)no2)c1 (centres undefined)	none (no result: Pf growth 96h, Sm TGR block, FBPA Giardia inh, Pf growth 48h)
COc1ccc(C2C3=C(N=C4SCC(=O)N42)c2ccccc2CC3)cc1 (centres undefined)	Pf growth 96h 12µM, FBPA Giardia inh inconclusive, Pf growth 48h inconclusive
COC(=O)c1ccccc1NC(=O)Cn1c(=O)n(CCCC(=O)NCc2ccccc2Cl)c(=O)c2ccccc21	none (no result: Pf growth 96h, FBPA Giardia inh, Pf growth 48h)
CC1CC(C)CN(CCOc2cccc(Cl)c2Cl)C1 (centres undefined)	HCMV antiviral inconclusive, Pf growth 48h inconclusive
CN(C)S(=O)(=O)c1ccc(C(=O)NCC[N+]2(C)CCCCCC2)o1	Pf growth 96h 9.3µM, Pf growth 48h inconclusive
CC[C@H](C)[C@H](NC(=O)[C@H](CO)NC(=O)[C@H](CC(N)=O)NC(=O)[C@H](CC(C)C)NC(=O)[C@H](Cc1ccc(O)cc1)NC(=O)[C@H](CCCCN)NC(=O)[C@H](CCCCN)NC(=O)[C@@H](NC(=O)[C@H](C)NC(=O)[C@H](CCSC)NC(=O)[C@H](CCC(N)=O)NC(=O)[C@H](CCCCN)NC(=O)[C@H](CCCNC(=N)N)NC(=O)[C@H](CC(C)C)NC(=O)[C@H](CCCNC(=N)N)NC(=O)[C@@H](NC(=O)[C@H](Cc1ccc(O)cc1)NC(=O)[C@H](CC(N)=O)NC(=O)[C@H](CC(=O)O)NC(=O)[C@@H](NC(=O)[C@H](Cc1ccccc1)NC(=O)[C@@H](NC(=O)[C@H](C)NC(=O)[C@H](CC(=O)O)NC(=O)[C@H](CO)NC(=O)[C@@H](N)Cc1cnc[nH]1)C(C)C)[C@@H](C)O)[C@@H](C)O)C(C)C)C(=O)N[C@@H](CC(C)C)C(=O)N[C@@H](CC(N)=O)C(N)=O	none (no result: Pf growth 96h, HCMV antiviral, Sm TGR block, Pf growth 48h)
CN(Cc1ccccc1)C(=O)Nc1ccc2c(c1)N(C)C(=O)c1ccccc1S2	none (no result: Pf growth 96h, FBPA Giardia inh, Pf growth 48h)
CC(=O)Nc1ccc(C(=O)NCCc2ccccc2)cc1	Sm TGR block 5.01µM
CCOC(=O)CCn1c(=O)c2cccn2c2cccnc21	none (no result: Pf growth 96h, FBPA Giardia inh, Pf growth 48h)
O=C(COC(=O)c1cncc(Br)c1)NC1CCCCCC1	Pf growth 48h 3.29µM
O=C(c1ccc(COc2c(F)c(F)cc(F)c2F)o1)N1CCN(c2ccccc2)CC1	Pf growth 48h inconclusive
NC(=O)c1cccc(-c2coc3c(C(=O)NCCc4ccccc4)cccc23)c1	none (no result: Pf growth 96h, Sm TGR block, FBPA Giardia inh, Pf growth 48h)
COc1cc(NC(=O)C2CCCN(S(=O)(=O)c3cccc4nsnc34)C2)cc(OC)c1 (centres undefined)	Pf growth 48h inconclusive
COC(=O)c1ccc2nc(-c3ccco3)c(Cc3ccsc3)n2c1	none (no result: Pf growth 96h, Sm TGR block, FBPA Giardia inh, Pf growth 48h)
C=CC[n+]1cccc(-c2cc3ccc(C)cc3[nH]2)c1	Pf growth 96h 5.2µM, Pf growth 48h inconclusive
COc1ccc(S(=O)(=O)N2CCc3ccccc32)cc1OC	none
Cc1cccc(Nc2nnc(-c3ccc(C)c(S(=O)(=O)NCC4CCCO4)c3)c3ccccc23)c1 (centres undefined)	HCMV antiviral inconclusive (no result: Pf growth 96h, FBPA Giardia inh, Pf growth 48h)
Cc1c(Cl)cccc1NC(=S)NCCN1CCOCC1	none
N#C/C=C(/N)c1ccc(Br)cc1	Pf growth 96h 10.4µM, Pf growth 48h 13.1µM
CCOC(=O)c1c(C)oc2c1c(C(c1cccnc1)N1CCOCC1)c(O)c1ccccc12 (centres undefined)	Sm TGR block 1.3µM, FBPA Giardia inh inconclusive
CCc1ccc(C2CC(=O)c3c([nH]c(C(=O)OCCOc4ccccc4)c3C)C2)cc1 (centres undefined)	HCMV antiviral -73 (no result: Pf growth 96h, FBPA Giardia inh, Pf growth 48h)
O=C(NCc1ccc(F)cc1)c1c(O)nc2ccccn2c1=O	HCMV antiviral -61 (no result: Pf growth 96h, FBPA Giardia inh, Pf growth 48h)
O=C(CCn1c(=O)c2cccn2c2cccnc21)N1CCN(c2ccccc2)CC1	none (no result: Pf growth 96h, FBPA Giardia inh, Pf growth 48h)
O=C(CNc1cc(S(=O)(=O)N2CCOCC2)ccc1NCC1CCCO1)Nc1cccc(F)c1 (centres undefined)	none (no result: FBPA Giardia inh)
